Screening data: PubChem, National Center for Advancing Translational Sciences (NCATS)
The sample as a whole holds a higher share of hits than the screen did.
Pf Dd2 inh: Plasmodium falciparum Dd2 growth inhibition; P. falciparum Dd2 growth, SYBR Green, 72 h; Potency, µM (doses to about 28.9 µM), for inactives: top-dose activity, negative = inhibition, most hits filed as inhibitors; hit rate 4.3% among 120,000; active = well fitted inhibition curve with a large enough effect;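 also: plate controls were DMSO vehicle for no effect and reference drug for full effect; nearly all actives have a fitted effect of over 65% in size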
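Readout: SYBR Green fluorescence, 485 nm excitation, 535 nm emission, after ~16 h lysis at 37C. Before that, Dd2-infected red cells (2.5% hematocrit) grew 72 h with compound, 29 uM top final concentration.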
An asterisk follows results filed as active; i = inactive; [ ] = another dose, or the depositor's remark. Potency is read from the fitted curve at half-maximal effect.

SMILES	Pf Dd2 inh
CCc1nc2c(=O)n(CC(=O)N3CCN(c4ccccc4F)CC3)nc(C)c2s1	-0.4%
Cc1ccccc1[C@H]1[C@@H](C(=O)NCc2n[nH]c(=O)[nH]2)C[C@@](C)(C(=O)O)N1C	14.9%
COc1ccc(CNC[C@H]2C[C@@H]3CCN2C[C@@H]3c2cc(-c3ccc(F)cc3)nn2C)cc1	12.6µM*
CSc1cccc(NC(=O)NC[C@H]2C[C@@H]3CCN2C[C@@H]3CN2CCSCC2)c1	10µM*
CCN(CC)c1cc(C)c2cc(NC(=O)c3cc(OC)cc(OC)c3)ccc2n1	-3.1%
CCOC(=O)Cn1nc2n(c1=O)CCN(Cc1cc(C)ccc1C)C2=O	-10.6%
CCC1CN(C(=O)N2CCC(C(=O)NCCCc3ccccc3)CC2)c2cc(C)ccc2O1 (stereo not given)	i
COc1ccc(-c2ccccc2)cc1N1C(=O)[C@@H]2C[C@H]1CN2C(=O)C(C)(C)C	-15.6%
CN1CCN(Cc2nc(C3(O)CCN(CC4CCCCC4)CC3)cs2)CC1	10µM*
O=C1N[C@@H]2CCN(C(=O)c3ccc(C(F)(F)F)cc3)[C@@H]2C(=O)N1c1ccc(Oc2ccccc2)cc1	-22.7%
CCOC(=O)c1cc(-c2ccc(C)cc2)n(CCCC(=O)Nc2cc(C)ccc2C)c1	11.2µM*
O=C(Nc1ccccc1)N1CC(n2cc(C(=O)N3CCOCC3)nn2)C1	24.0%
CC(=O)Nc1ccc(CN2CCC3(CC2)CC(=O)c2ccc(Cl)cc2O3)cc1	i
CCOc1ccccc1NC(=O)CN1C=C(C(=O)OC)C(C)=NS1(=O)=O	14.8%
CC(C)(C)C(Cn1ccnc1)NC(=O)c1cc(COc2ccc3c(c2)CCCC3)on1 (stereo not given)	8.91µM*
CN1CCN(C(=O)Cc2c[nH]c3ncc(-c4ccc5c(c4)OCO5)cc23)CC1	-20.8%[44.1 µM]
CC1CCN(Cc2ccc(C(=O)N3CCCC4(CCNC4)C3)o2)CC1 (stereo not given)	2.9%
Cc1cccc(C(=O)N2C[C@@H](Oc3ccccc3)C[C@@H]2C(=O)N2CCOCC2)c1	i
Cc1cc2cc(-c3c(C)noc3C)nc(N(C)CCN(C)C)c2o1	2µM*
COc1ccc(NC(=O)Cn2cc(C(=O)C3CC3)c3ccccc32)cc1	0.0%
COCCNC(=O)[C@@H]1C[C@H](Oc2cccnc2)CN1C(=O)c1ccoc1	24.9%
CNC(=O)[C@@H]1C[C@H](Oc2cccnc2)CN1S(=O)(=O)c1ccc(C#N)cc1	13.4%
CN1CC2(CCN(C(=O)CCCc3ccccc3)CC2)CC1C(=O)N1CCOCC1 (stereo not given)	2.24µM*
COc1ccc(CNC(=O)c2cc3cn(C(C)C)cc3s2)cc1	i
CN(Cc1ccccc1C(F)(F)F)C(=O)C1CC1	7.2%[44.1 µM]
SMILES	Pf Dd2 inh
O=C(NCC1(COc2cccnc2)C[C@@H](O)[C@@H](O)C1)Nc1cccnc1 (stereo not given in full)	26.0%[44.1 µM]
COc1ccc(-c2cnc3[nH]cc(CC(=O)Nc4ccc(C(F)(F)F)cc4)c3c2)cc1	i
COCCO[C@H]1C(=O)N(C2CCN(C(=O)Nc3ccccc3)CC2)[C@H]1c1ccncc1	0.9%
COCC(=O)N1CCC(C(NC(=O)c2ccccc2)C(=O)N2CCCCC2)CC1 (stereo not given)	-6.2%
COCC(=O)NC1CCC12CCN(C(=O)C1CC1)CC2 (stereo not given)	-7.0%
COc1ccc(C(=O)N2CCC3(CC2)CC(OCC2CC2)CCO3)cn1 (stereo not given)	6.4%
C#C[C@H]1CN2CC[C@H]1C[C@@H]2COC(=O)Nc1ccc(Br)cc1	i
Cc1n[nH]c(C)c1C(N)C(=O)NCc1cc(C(F)(F)F)ccc1F (stereo not given)	-14.4%
COc1ccc(CNC(=O)C[C@@H]2CCNC[C@@H]2Cc2cc(COc3ccccc3)on2)cc1OC	-18.7%
O=C1NCCN2CC3(CCN(C(=O)Nc4ccc5c(c4)OCCO5)CC3)CC12 (stereo not given)	-28.3%
CC1(C)[C@H](Cc2cc(COc3ccccc3)on2)C[C@@H]1NC(=O)Cc1ccccc1	-17.7%[44.1 µM]
CC1CCCN(C(=O)c2cc3ccc4cccnc4c3[nH]2)C1 (stereo not given)	-13.1%
Cc1ccc(CN2CCn3c(nnc3[C@@H]3C[C@@H](O)CN3C)C2)s1	1.6%
COc1ccc(C(=O)/C=C/c2cn(CC(O)CN(CC(C)C)CC(C)C)c3ccccc23)cc1 (stereo not given)	3.16µM*
O=C(c1ccccn1)N1C[C@@H]2OCC(=O)N(CC3CCCCC3)[C@@H]2C1	2.1%[44.1 µM]
Cc1ccc(NC(=O)O[C@@H]2CC[C@]3(C)C(CC[C@@H](O)[C@H]3CC(=O)N3CCCC3)[C@]2(C)CO)cc1 (stereo not given in full)	i
CC1CCN(CCCNC(=O)C2CCCN(Cc3ccncc3)CCC(=O)NCC2)CC1 (stereo not given)	8.3%
COc1ccc2c(c1)C1(CCN(C(=O)NC3CCCCC3)C1)C(=O)N2C (stereo not given)	i
O=C1NCc2ccccc2CC12CCCCN2Cc1cccc(O)c1 (stereo not given)	-20.2%
CC1=Nc2cc(C(=O)NC3CCC(C)CC3)ccc2Sc2c(C)ccc(C)c21 (stereo not given)	11.2µM*
CC(C)NC(=O)c1ccc2c(c1)N(Cc1cccc(Cl)c1)C(=O)c1ccccc1S2=O (stereo not given)	23.2%
